The source made the active and inactive calls. No stated cut-off is given here; in the data, active means inhibition above about 31%; inactive means the rest.
assay: MRP1 drug-resistance reversers in H69AR cells – cell-based, doxorubicin co-treatment, pilot screen (AID 601); conditions: H69AR cells, CellTiter-Glo, 72 h; compound alone cytotoxicity; at 10 µM

Row | Compound | viability
1 | COCCNC(=O)c1cc(-c2cccs2)on1 | 84.7%
2 | CC(C)c1nnc(NC(=O)C2CCCCC2)s1 | 99.5%
3 | Cc1nc2ccc(S(=O)(=O)NC(C(=O)Nc3nccs3)C(C)C)cc2s1 (stereo not given) | 95.7%
4 | O=C(Cn1c(=O)[nH]c2ccsc2c1=O)NC1CCCCCC1 | 94.3%
5 | CCCCN(C)Cc1c(O)ccc2c(-c3ccccc3)cc(=O)oc12 | 96.7%
6 | O=C(CN1CCN(Cc2ccccc2F)C1=O)NCc1cccnc1 | 107%
7 | O=c1c2ccccc2nc2n1CCN2 | 109%
8 | O=C(CSc1nnc(Cn2c(=O)sc3ccccc32)n1-c1ccccc1)Nc1nccs1 | 84.2%
9 | Cc1ccc(-n2nc(C)c3cc(C(=O)O)sc32)cc1 | 87.2%
10 | CCOC(=O)c1oc2c(CN3CCN(C)CC3)c(O)ccc2c(=O)c1-c1ccccc1OC | 93.1%
11 | CCCCn1c(NCc2ccccc2O)nc2ccccc21 | 88.1%
12 | Cc1cc2ncc(-c3ccc(Cl)cc3)c(N)n2n1 | 82.7%
13 | CC1(C(=O)NC2CCCCC2)CCC(=O)N1Cc1cccs1 (stereo not given) | 85.3%
14 | CCc1cc(=O)n2[nH]c(C)c(-c3ccccc3OC)c2n1 | 100%
15 | Cc1nnc(SCCn2c(N3CCC(Cc4ccccc4)CC3)nc3c2c(=O)[nH]c(=O)n3C)s1 | 79.4%
16 | O=C(C1CCCN(S(=O)(=O)c2cccnc2)C1)N1CCn2c1nc1ccccc12 (stereo not given) | 95.8%
17 | CCOC(=O)c1ccc(NC(=O)Cn2cc3c(n2)CCC(C)C3)cc1 (stereo not given) | 91.9%
18 | Cc1cc(C)cc(N(CC(=O)Nc2cccc(C)n2)S(=O)(=O)c2c(C)noc2C)c1 | 85.6%
19 | COc1ccc(-c2nnc(SCC(=O)N3CCOCC3)o2)cc1OC | 96.1%
20 | Cc1c(C(=O)OCc2ccccc2)[nH]c2c1C(=O)CC(c1ccco1)C2 (stereo not given) | 6.48%

Row | Compound | viability
21 | CCCn1cc(SCC(N)=O)c2ccccc21 | 91.2%
22 | CC1CCCCN1CCNC(=O)C1CCN(S(=O)(=O)c2cccc3cccnc23)CC1 (stereo not given) | 100%
23 | Cc1onc(-c2ccccc2Cl)c1C(=O)N1CCc2ccccc21 | 79%
24 | O=C(c1ccc(CNc2c(N3CCCC3)c(=O)c2=O)cc1)N1CCc2ccccc2C1 | 95.3%
25 | Cc1cccc(-n2ncc3c(NCc4cccnc4)ncnc32)c1 | 88%
26 | COc1cccc2cc(C(=O)OC3CCN(C)CC3)c(=O)oc12 | 105%
27 | CCOc1ccccc1NC(=O)CC1Nc2cc(C)c(C)cc2NC1=O (stereo not given) | 59.2%
28 | COC(=O)C(C)Sc1nnc2n(-c3cccc(C)c3)c(=O)c3c4c(sc3n12)CCCC4 (stereo not given) | 83.1%
29 | Cc1c(NC(=O)C2CCCCN2S(=O)(=O)c2ccc(Cl)cc2)c(=O)n(-c2ccccc2)n1C (stereo not given) | 91.3%
30 | CCC(=O)c1cc(F)c(N2CCN(C(=O)c3ccco3)CC2)cc1C | 87.9%
31 | Cc1cccc(C2CC(c3ccccc3)Nc3nc(N)nn32)c1 (stereo not given) | 108%
32 | Cc1ccc(C)c(NC(=O)CSc2nnc(-c3ccccc3)o2)c1 | 89.6%
33 | CCCCN(CC)CCNC(=O)c1cc2c(C)nc3ccccc3c2o1 | 85.3%
34 | O=C(Nc1ccccc1)C1=C(O)CC(c2ccoc2)CC1=Nc1ccccc1 (stereo not given) | 73%
35 | COc1ccc(OCc2nc(C#N)c(N3CCN(c4ccc(OC)cc4)CC3)o2)cc1 | 94%
36 | CCOc1cccc(OCCCCn2ccnc2)c1 | 85.4%
37 | COc1ccc(OC)c(C2CC(=O)NC(SC)=C2C#N)c1 (stereo not given) | 94.3%
38 | Cc1cc(NC(=O)c2cccc(S(=O)(=O)N3CC(c4ccccc4)CC3=O)c2)no1 (stereo not given) | 97.6%
39 | O=C(Cn1nc(Cc2ccncc2)c2ccccc2c1=O)N1CCN(C(=O)c2ccco2)CC1 | 86%
40 | COC(=O)c1sc(NC(=O)COc2ccccc2OC)nc1C | 95.1%

assay: yeast transport mutant growth inhibition pilot in 384-well plates, post-Golgi transport modulator project (AID 636); conditions: absorbance 615 nm, about 18 h, stronger effect = higher value

Row | Compound | inhibition
41 | COCCNC(=O)c1cc(-c2cccs2)on1 | -0.64% (inactive)
42 | CC(C)c1nnc(NC(=O)C2CCCCC2)s1 | -4.13% (inactive)
43 | Cc1nc2ccc(S(=O)(=O)NC(C(=O)Nc3nccs3)C(C)C)cc2s1 (stereo not given) | 0.13% (inactive)
44 | O=C(Cn1c(=O)[nH]c2ccsc2c1=O)NC1CCCCCC1 | -7.16% (inactive)
45 | CCCCN(C)Cc1c(O)ccc2c(-c3ccccc3)cc(=O)oc12 | -2.7% (inactive)
46 | O=C(CN1CCN(Cc2ccccc2F)C1=O)NCc1cccnc1 | -3.87% (inactive)
47 | O=c1c2ccccc2nc2n1CCN2 | -0.93% (inactive)
48 | O=C(CSc1nnc(Cn2c(=O)sc3ccccc32)n1-c1ccccc1)Nc1nccs1 | -5.73% (inactive)
49 | Cc1ccc(-n2nc(C)c3cc(C(=O)O)sc32)cc1 | -2.31% (inactive)
50 | CCOC(=O)c1oc2c(CN3CCN(C)CC3)c(O)ccc2c(=O)c1-c1ccccc1OC | 0% (inactive)
51 | CCCCn1c(NCc2ccccc2O)nc2ccccc21 | -4.27% (inactive)
52 | Cc1cc2ncc(-c3ccc(Cl)cc3)c(N)n2n1 | -4.93% (inactive)
53 | CC1(C(=O)NC2CCCCC2)CCC(=O)N1Cc1cccs1 (stereo not given) | 2.31% (inactive)
54 | CCc1cc(=O)n2[nH]c(C)c(-c3ccccc3OC)c2n1 | 0.13% (inactive)
55 | Cc1nnc(SCCn2c(N3CCC(Cc4ccccc4)CC3)nc3c2c(=O)[nH]c(=O)n3C)s1 | -5.21% (inactive)
56 | O=C(C1CCCN(S(=O)(=O)c2cccnc2)C1)N1CCn2c1nc1ccccc12 (stereo not given) | 0.51% (inactive)
57 | CCOC(=O)c1ccc(NC(=O)Cn2cc3c(n2)CCC(C)C3)cc1 (stereo not given) | -2.8% (inactive)
58 | Cc1cc(C)cc(N(CC(=O)Nc2cccc(C)n2)S(=O)(=O)c2c(C)noc2C)c1 | -0.64% (inactive)
59 | COc1ccc(-c2nnc(SCC(=O)N3CCOCC3)o2)cc1OC | -1.2% (inactive)
60 | Cc1c(C(=O)OCc2ccccc2)[nH]c2c1C(=O)CC(c1ccco1)C2 (stereo not given) | 4.87% (inactive)

Row | Compound | inhibition
61 | CCCn1cc(SCC(N)=O)c2ccccc21 | -4.93% (inactive)
62 | CC1CCCCN1CCNC(=O)C1CCN(S(=O)(=O)c2cccc3cccnc23)CC1 (stereo not given) | -2.53% (inactive)
63 | Cc1onc(-c2ccccc2Cl)c1C(=O)N1CCc2ccccc21 | -1.82% (inactive)
64 | O=C(c1ccc(CNc2c(N3CCCC3)c(=O)c2=O)cc1)N1CCc2ccccc2C1 | 3.59% (inactive)
65 | Cc1cccc(-n2ncc3c(NCc4cccnc4)ncnc32)c1 | -4.8% (inactive)
66 | COc1cccc2cc(C(=O)OC3CCN(C)CC3)c(=O)oc12 | -3.08% (inactive)
67 | CCOc1ccccc1NC(=O)CC1Nc2cc(C)c(C)cc2NC1=O (stereo not given) | -1.67% (inactive)
68 | COC(=O)C(C)Sc1nnc2n(-c3cccc(C)c3)c(=O)c3c4c(sc3n12)CCCC4 (stereo not given) | 2.53% (inactive)
69 | Cc1c(NC(=O)C2CCCCN2S(=O)(=O)c2ccc(Cl)cc2)c(=O)n(-c2ccccc2)n1C (stereo not given) | -3.47% (inactive)
70 | CCC(=O)c1cc(F)c(N2CCN(C(=O)c3ccco3)CC2)cc1C | -0.8% (inactive)
71 | Cc1cccc(C2CC(c3ccccc3)Nc3nc(N)nn32)c1 (stereo not given) | -4.13% (inactive)
72 | Cc1ccc(C)c(NC(=O)CSc2nnc(-c3ccccc3)o2)c1 | -6.4% (inactive)
73 | CCCCN(CC)CCNC(=O)c1cc2c(C)nc3ccccc3c2o1 | -5.73% (inactive)
74 | O=C(Nc1ccccc1)C1=C(O)CC(c2ccoc2)CC1=Nc1ccccc1 (stereo not given) | 71.4% (active)
75 | COc1ccc(OCc2nc(C#N)c(N3CCN(c4ccc(OC)cc4)CC3)o2)cc1 | -3.07% (inactive)
76 | CCOc1cccc(OCCCCn2ccnc2)c1 | 3.92% (inactive)
77 | COc1ccc(OC)c(C2CC(=O)NC(SC)=C2C#N)c1 (stereo not given) | -5.33% (inactive)
78 | Cc1cc(NC(=O)c2cccc(S(=O)(=O)N3CC(c4ccccc4)CC3=O)c2)no1 (stereo not given) | -6.4% (inactive)
79 | O=C(Cn1nc(Cc2ccncc2)c2ccccc2c1=O)N1CCN(C(=O)c2ccco2)CC1 | -4.93% (inactive)
80 | COC(=O)c1sc(NC(=O)COc2ccccc2OC)nc1C | -6.22% (inactive)

Reference: PubChem BioAssay
